# Out of some 410,000 compounds screened, about 18,000 (4.4%) were called active. About 7% were inconclusive and are not listed. This is one part of a sample in which actives are shown more often than they occur. A number with no mark means an inactive call. Rule as the data show it: active = activity change below about -60%; inconclusive = no clear call, values can overlap the other calls; inactive = above about -39%.
# Experiment: qHTS Assay for inhibitors of the human cytomegalovirus (HCMV)
# Conditions: HFF cells, HCMV-luciferase reporter, 72 h; at 57.5 µM; active compounds read low
# Outline: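 Cell-based, HFFs, 1000 cells/well, 16 h 37C; cpds in DMSO + HCMV-luc, MOI 1 PFU/cell; 72 h 37C; OneGlo luminescence after 5 min RT; norm. to buffer vs Salinomycin 10uM.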
# % is scaled to controls: 0 for no effect and ±100 for the full control effect.
row,SMILES,"activity change, negative = inhibition"
1,CCCN(c1ccc(C)cc1)c1nc(=O)c2cccnc2s1,-20.6%
2,CC1CCC(NS(=O)(=O)c2ccc3c(c2)CC(=O)N3)CC1 (configuration not stated),23.2%
3,O=C(CCS(=O)(=O)c1cc(Br)cc2c1N(C(=O)C1CC1)CC2)Nc1ccc(C(F)(F)F)cc1,1.29%
4,O=C(/C=C/c1ccccc1)Oc1coc(CSc2ncccn2)cc1=O,9.32%
5,O=S(=O)(NCCc1ccc(Cl)cc1)c1cccs1,-79.1% (active)
6,Cc1ccc(CN2C(=O)SC(Nc3ccccc3)C2=O)cc1 (configuration not stated),4.93%
7,COc1cc(-c2cc3n(C)c(C)c(CCC(=O)Nc4ccc(F)cc4)c(=O)n3n2)cc(OC)c1OC,-22.9%
8,Cc1nn(CC(=O)NCCc2ccccc2)c(=O)c2c1sc1ccccc12,0.0704%
9,O=C(NCCCN1CCCCC1)C1CC(=O)N(CCc2ccccc2)C1 (configuration not stated),0.846%
10,O=C(NC1CC(=O)N(c2ccc(F)cc2)C1)c1cccs1 (configuration not stated),70.7%
11,CCOc1ccccc1N(CC(=O)NC1CCCCC1)C(=O)CCCC(=O)Nc1ccccn1,-7.08%
12,CS/C(=C\[N+](=O)[O-])Nc1ccc(C)cc1,-61.4% (active)
13,CCOc1ccc(CNC(=O)c2cc(=O)[nH]c3ccc(S(=O)(=O)N4CCCCC4)cc23)cc1,66.7%
14,CCC(C)(C)NC(=O)CN(Cc1cccs1)C(=O)CNS(=O)(=O)c1ccc(F)cc1,-8.36%
15,O=c1ccc2c(-c3ccccc3S(=O)(=O)O)c3ccc(O)c(O)c3oc-2c1O,-91.7% (active)
16,COc1cc(C(=O)Nc2ccc(-n3c(C)nc4ccccc4c3=O)cc2)cc(OC)c1OC,-1.41%
17,CCCOC(=O)c1c(NC(=O)c2cnn3c2NC(c2ccccc2)CC3C(F)(F)F)sc2c1CCCC2 (configuration not stated),-29.2%
18,Cc1nn(C(C)C(=O)NCCC2=CCCCC2)c(=O)c2nn(-c3ccccc3)c(C)c12 (configuration not stated),-28.7%
19,CCOc1ccccc1NC(=O)c1ccc2c(c1)CCN2S(=O)(=O)c1ccc(C)cc1,18.6%
20,COc1ccc(Cl)cc1NC(=O)C(C)Sc1nc2c(c(=O)[nH]1)CCCC2 (configuration not stated),12.7%
21,O=C(CCNC(=O)c1ccc(Br)cc1)Nc1cccc(S(=O)(=O)N2CCCCC2)c1,-23.8%
22,CC1CCc2sc(C(=O)NCC(c3ccco3)N3CCCCC3)cc2C1 (configuration not stated),-61.7% (active)

row,SMILES,"activity change, negative = inhibition"
1,S=c1[nH]nc(CSCc2ccc(Cl)cc2Cl)n1-c1ccccc1,-18.3%
2,O=C(NCC(c1ccc(Cl)cc1)N1CCOCC1)c1ccccc1F (configuration not stated),1.34%
3,COc1cccc(N=C2SC(C(=O)Nc3cccc(Cl)c3)CC(=O)N2C)c1 (configuration not stated),-4.69%
4,Cc1cc(C(=O)N2CCC(C(=O)O)CC2)c(C(F)(F)F)o1,0.635%
5,O=C(O)c1ccc(CSc2nc3cccnc3n2Cc2cccc(F)c2)cc1,40.5%
6,CC(=O)c1ccc(NC(=O)c2nc3nc(C)cc(C(F)F)n3n2)cc1,19.3%
7,Cc1ccc(Nc2c3c(nc4ccccc24)CCC3)cc1,-74.2% (active)
8,CC(=O)Nc1cccc(-c2ccnc3c2CC(C)(C(=O)NCc2ccccc2)O3)c1 (configuration not stated),-79.4% (active)
9,CCNS(=O)(=O)c1ccc(CCC(=O)N2CCN(c3ccc(OC)cc3)CC2)cc1,-33.4%
10,CCOc1ccc(S(=O)(=O)Nc2ccncc2)c(C)c1C,-26.1%
11,COc1ccccc1N(C)S(=O)(=O)c1ccc(Cl)c(C(=O)N2CCC(C(N)=O)CC2)c1,-15.9%
12,O=C(CSC1c2ccccc2-c2ccccc21)N/N=C/c1ccccc1,35.4%
13,Cn1c(=O)c2[nH]c(NCC3CCCO3)nc2n(-c2ccccc2)c1=O (configuration not stated),-3.27%
14,COc1cccc(NC(=O)Nc2ccc3c(c2)N(C)C(=O)c2ccccc2S3)c1,-33.9%
15,Cc1cccc(C)c1NC(=S)N1CCCCCC1,-64.3% (active)
16,COCC(C)NS(=O)(=O)c1ccc(N2CCCCS2(=O)=O)cc1 (configuration not stated),-11.3%
17,Cc1cccc(Nc2cc(C)nc(-n3nc(C)cc3C)n2)c1,-83.8% (active)
18,O=C1NC(Nc2nc3ccccc3s2)(C(F)(F)F)C(=O)N1C1CCCCC1 (configuration not stated),-63.1% (active)
19,COc1ccc(S(=O)(=O)NCc2cccn2Cc2cccc(C)c2)cc1,-4.02%
20,O=C(Nc1nnc([C@H]2C[C@H](O)[C@@H](CO)O2)s1)c1cccc(Cl)c1,40.2%
21,Cc1cccc(CN2CCN(C3CN(Cc4cn(Cc5ccccc5F)nn4)S(=O)(=O)C3)CC2)c1 (configuration not stated),-0.715%
22,CN(C)CCCN(C(=O)c1ccc(S(=O)(=O)N2CCCCCC2)cc1)c1nc2ccc(Br)cc2s1,-66.2% (active)

row,SMILES,"activity change, negative = inhibition"
1,Cn1c2ccccc2c(=O)c2c(=O)n(Cc3ccco3)c(COc3ccccc3)nc21,-81.5% (active)
2,CS(=O)(=O)N(CC(=O)NCc1ccco1)c1ccc2c(c1)OCO2,-9.98%
3,COC(=O)c1ccc(Cn2c(SCC(=O)N(C)c3ccccc3)nc3ccccc32)cc1,-6.59%
4,COc1ccccc1CNc1nc2ccc(Cl)cc2n2cnnc12,25.8%
5,O=c1c2ccccc2ncn1CCc1ccncc1,16.6%
6,COC(=O)c1ccccc1NC(=O)Cn1c(=O)n(-c2cccc(C(F)(F)F)c2)c(=O)c2c(C)c(C)sc21,-21.9%
7,COC(=O)c1ccc2nc(-c3ccc(Cl)cc3)c(Cc3cccc(F)c3)n2c1,-17.1%
8,Cc1ccc(C)c(NC(=O)C2CCCN(S(=O)(=O)c3cn(C)cn3)C2)c1 (configuration not stated),44.9%
9,COCn1c(C(O)c2ccccc2)cc2ccccc21 (configuration not stated),3.56%
10,Oc1ccccc1-c1cc(-c2ccc(Cl)cc2)n[nH]1,-20.6%
11,CCOC(=O)C1=NN(c2ccc(Cl)cc2)/C(=C/C2=NCCc3cc(OC)c(OC)cc32)S1,27.1%
12,Cc1ccsc1/C=N/NC(=O)Cc1cc(=O)[nH][nH]1,80.6%
13,CCCCS(=O)(=O)c1oc(-c2cccs2)nc1S(=O)(=O)c1ccccc1,-108% (active)
14,Cc1ccccc1NC(=O)Cn1c(=O)n(CCc2ccccc2)c(=O)c2ccccc21,24.5%
15,O=C(/C(=C/c1cccc(Cl)c1)c1nc2ccccc2[nH]1)c1ccccc1,-99.6% (active)
16,CSc1ncccc1C(=O)N1CCCC(CCC(=O)NCc2ccccc2F)C1 (configuration not stated),-1.95%
17,COc1cccc(OC)c1C(=O)OCC(=O)/C(C#N)=C(\C)N,-27.5%
18,CCOc1ccccc1Nc1nnc(SCC(=O)Nc2cc(C)on2)s1,45.8%
19,CC1(C)C(C=C(Cl)Cl)C1C(=O)NC(O)C(=O)c1ccccc1 (configuration not stated),-33.9%
20,CCOC(=O)c1ccc(NC(=O)c2nc(SCc3ccc(F)cc3)ncc2Cl)cc1,13.6%
21,CN(C(=O)COc1ncnc2c1cnn2-c1ccccc1)C1CCCCC1,-21.9%
22,CCC(=C/c1sc2ccc3ccccc3c2[n+]1C)/C=C1\Sc2ccc3ccccc3c2N1C,-100% (active)

row,SMILES,"activity change, negative = inhibition"
1,COc1ccc(CNC(=O)CSCc2nc(-c3ccccc3F)oc2C)cc1,-16%
2,Cc1ccc(NC(=O)CC2C(=O)N(Cc3ccccc3)C(=S)N2NC(=O)c2cccc(F)c2)c(C)c1 (configuration not stated),-70.8% (active)
3,O=S(=O)(NCCS(=O)(=O)N1CCN(c2ccccc2)CC1)c1ccc(Cl)cc1,-35.4%
4,COC(=O)c1sccc1S(=O)(=O)N(CC(=O)Nc1ccc(C)c(F)c1)c1ccc(C)c(C)c1,-9.21%
5,CCC1CN(S(=O)(=O)c2cc(-c3cc(C)no3)ccc2C)c2cc(C)ccc2O1 (configuration not stated),-36.6%
6,COc1ccc(NC(=O)CSC2=Nc3ccccc3C3=NC(CC(=O)NCc4ccccc4OC)C(=O)N23)cc1Cl (configuration not stated),17.7%
7,CC(C)NS(=O)(=O)c1ccc(OCC(=O)NC2CCCCCC2)cc1,-39.9%
8,COc1ccc(CNC(=O)c2ccc3c(c2)nc2n3CCOC2)c(OC)c1,2.67%
9,Cc1nc(NC(=O)C2CCCCC2)sc1C,62.5%
10,CCCn1c(C(C)Nc2nc(-c3ccc(C)cc3)cs2)nc2cc(Cl)c(N3CCCCC3)cc21 (configuration not stated),2.56%
11,CC(=O)Oc1ccc(N(C(C)=O)S(=O)(=O)c2ccc3ccccc3c2)cc1Br,-69.6% (active)
12,Cc1ccc(CC(=O)Nc2cccc(C#N)c2)cc1,6.08%
13,CC1=C(c2ccc(F)cc2)S(=O)(=O)N=C1N1CCC(C(=O)NCCc2ccccc2C)CC1,-1.97%
14,CC(OC(=O)CN1C(=O)C2CCCCC2C1=O)C(=O)Nc1ncc(Cl)cc1Cl (configuration not stated),22.5%
15,Cc1nn2c(NCCN(C)C)c3c(nc2c1-c1ccccc1)CCC3,-16.5%
16,CN(C)S(=O)(=O)c1ccc(N2CCCC2=O)c([N+](=O)[O-])c1,-23.4%
17,CC(=O)Nc1ccc(NC(=O)CC2CCCC2)cc1,-33.3%
18,CCc1ccc(CN(Cc2ccco2)C(=O)COc2ccc(Cl)c(C)c2)cc1,-9.02%
19,Cc1ccc(C)n1-c1nnc(N2CCC(C(=O)NCc3ccc(F)cc3)CC2)s1,29.6%
20,Cc1ccccc1N1CCN(C(=O)c2cccnc2)CC1,-6.56%
21,Cc1ncsc1CCCl,-26.8%

# From PubChem BioAssay AID1259415 (National Center for Advancing Translational Sciences (NCATS), 2018)
